The results in this text go back to paper PMC7862700, “An all-to-all approach to the identification of sequence-specific readers for epigenetic DNA modifications on cytosine”.

Common to all, as to assay: DAPPL (digital affinity profiling via proximity ligation, sequencing); 10 mM Tris-HCl pH 7.5, 50 mM NaCl, 1 mM DTT, 4% glycerol, room temperature, 30 min; GST-TFs on glutathione beads, 16-mer random dsDNA library, 0.1% formaldehyde crosslink after washing; high values mean tight binding
Common to all, as to conditions: protein: recombinant; tags: N-terminal GST; dsDNA, one strand shown

In assay [1] the target is T1, FLI1 (Homo sapiens, UniProt Q01543 1-452).
T1 sequence: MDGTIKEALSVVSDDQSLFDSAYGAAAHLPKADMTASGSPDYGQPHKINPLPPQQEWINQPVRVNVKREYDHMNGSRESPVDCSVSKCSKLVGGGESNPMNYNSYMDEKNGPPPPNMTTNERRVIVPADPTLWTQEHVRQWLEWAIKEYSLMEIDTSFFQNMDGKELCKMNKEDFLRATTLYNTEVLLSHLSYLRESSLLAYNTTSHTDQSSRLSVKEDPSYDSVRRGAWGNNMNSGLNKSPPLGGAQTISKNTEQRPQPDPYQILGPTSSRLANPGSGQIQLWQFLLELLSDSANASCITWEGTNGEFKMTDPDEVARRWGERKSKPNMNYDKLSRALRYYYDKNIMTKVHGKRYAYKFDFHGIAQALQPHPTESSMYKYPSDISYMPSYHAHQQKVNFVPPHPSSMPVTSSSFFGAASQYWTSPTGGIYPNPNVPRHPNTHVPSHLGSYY
A digest of the protocol: (§1)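 A tag-only sample was pooled with DNA-barcoded human transcription factors that had been expressed in yeast as GST fusions and captured on glutathione beads. The pools were incubated for 30 min at room temperature with 200 nmole of a random double-stranded 16-mer DNA library in Tris/NaCl/DTT/glycerol buffer, then washed, crosslinked with 0.1% formaldehyde, proximity-ligated (BsaI/T4 ligase, 1 h, 37 °C), PCR-amplified and sequenced on an Illumina NextSeq500. Binding signal is each hexamer's read frequency for a factor divided by its frequency for the tag-only sample.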

Assay [2] deals with T2, ELK1 (Homo sapiens, UniProt P19419 1-428).
T2 sequence: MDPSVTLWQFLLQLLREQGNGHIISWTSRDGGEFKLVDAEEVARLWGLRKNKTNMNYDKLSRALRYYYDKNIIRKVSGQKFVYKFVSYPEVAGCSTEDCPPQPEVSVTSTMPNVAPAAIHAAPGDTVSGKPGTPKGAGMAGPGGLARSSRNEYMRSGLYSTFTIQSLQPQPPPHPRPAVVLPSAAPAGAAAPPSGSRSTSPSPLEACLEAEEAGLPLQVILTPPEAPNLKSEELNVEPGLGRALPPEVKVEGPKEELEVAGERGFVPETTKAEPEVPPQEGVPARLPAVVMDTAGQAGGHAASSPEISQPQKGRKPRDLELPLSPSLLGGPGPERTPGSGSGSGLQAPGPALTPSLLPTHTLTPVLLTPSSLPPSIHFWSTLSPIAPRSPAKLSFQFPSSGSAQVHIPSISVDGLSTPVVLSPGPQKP
Put shortly: as §1

In assay [3] the target is T3, GABPA (Homo sapiens, UniProt Q06546 1-454).
T3 sequence: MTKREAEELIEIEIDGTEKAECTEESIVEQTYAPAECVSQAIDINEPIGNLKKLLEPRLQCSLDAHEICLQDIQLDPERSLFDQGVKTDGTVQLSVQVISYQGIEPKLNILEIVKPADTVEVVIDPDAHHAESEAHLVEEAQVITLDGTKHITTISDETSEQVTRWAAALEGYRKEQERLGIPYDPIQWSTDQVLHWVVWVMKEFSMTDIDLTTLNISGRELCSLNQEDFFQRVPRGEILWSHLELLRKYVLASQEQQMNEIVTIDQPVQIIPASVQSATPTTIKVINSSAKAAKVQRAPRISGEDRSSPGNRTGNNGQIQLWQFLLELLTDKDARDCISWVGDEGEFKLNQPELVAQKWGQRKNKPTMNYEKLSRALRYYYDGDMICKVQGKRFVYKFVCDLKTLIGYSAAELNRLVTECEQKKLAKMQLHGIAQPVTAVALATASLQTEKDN
A digest of the protocol: as §1

Assay [4] concerns the target T4, ERG (Homo sapiens, UniProt P11308 1-479).
T4 sequence: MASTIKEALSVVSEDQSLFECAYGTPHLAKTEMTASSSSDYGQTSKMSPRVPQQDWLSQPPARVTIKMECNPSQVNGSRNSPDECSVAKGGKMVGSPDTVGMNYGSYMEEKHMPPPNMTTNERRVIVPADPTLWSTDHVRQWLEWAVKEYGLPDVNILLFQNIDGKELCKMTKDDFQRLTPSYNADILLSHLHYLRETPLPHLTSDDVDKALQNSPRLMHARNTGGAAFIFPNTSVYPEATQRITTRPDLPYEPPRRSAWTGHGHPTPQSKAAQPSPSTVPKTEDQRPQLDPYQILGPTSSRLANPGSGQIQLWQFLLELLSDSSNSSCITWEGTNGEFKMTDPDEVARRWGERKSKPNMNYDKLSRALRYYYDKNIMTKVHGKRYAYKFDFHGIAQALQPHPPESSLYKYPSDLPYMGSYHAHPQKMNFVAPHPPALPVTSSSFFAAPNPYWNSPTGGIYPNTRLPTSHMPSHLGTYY
Put shortly: as §1

The target of assay [5] is ELF1 (Homo sapiens, UniProt P32519 1-619). A digest of the protocol: as §1
Chain of ELF1 (P32519 whole entry): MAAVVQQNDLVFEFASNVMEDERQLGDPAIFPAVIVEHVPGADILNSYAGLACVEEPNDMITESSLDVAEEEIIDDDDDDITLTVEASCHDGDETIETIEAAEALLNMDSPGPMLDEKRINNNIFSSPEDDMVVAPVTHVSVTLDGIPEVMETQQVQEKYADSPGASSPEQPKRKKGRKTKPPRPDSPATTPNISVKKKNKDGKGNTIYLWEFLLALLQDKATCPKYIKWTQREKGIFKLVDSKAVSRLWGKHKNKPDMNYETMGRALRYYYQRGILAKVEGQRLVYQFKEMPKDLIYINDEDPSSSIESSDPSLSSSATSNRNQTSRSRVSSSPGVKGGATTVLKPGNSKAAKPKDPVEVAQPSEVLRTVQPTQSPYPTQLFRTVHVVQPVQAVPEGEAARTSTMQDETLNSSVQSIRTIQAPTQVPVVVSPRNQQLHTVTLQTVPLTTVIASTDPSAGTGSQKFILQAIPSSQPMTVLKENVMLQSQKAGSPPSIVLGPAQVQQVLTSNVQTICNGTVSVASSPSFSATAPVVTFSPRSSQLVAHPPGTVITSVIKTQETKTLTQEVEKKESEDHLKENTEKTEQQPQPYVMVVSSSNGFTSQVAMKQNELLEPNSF
In assay [6] the target is T5, EHF (Homo sapiens, UniProt Q9NZC4 1-300).
T5 sequence: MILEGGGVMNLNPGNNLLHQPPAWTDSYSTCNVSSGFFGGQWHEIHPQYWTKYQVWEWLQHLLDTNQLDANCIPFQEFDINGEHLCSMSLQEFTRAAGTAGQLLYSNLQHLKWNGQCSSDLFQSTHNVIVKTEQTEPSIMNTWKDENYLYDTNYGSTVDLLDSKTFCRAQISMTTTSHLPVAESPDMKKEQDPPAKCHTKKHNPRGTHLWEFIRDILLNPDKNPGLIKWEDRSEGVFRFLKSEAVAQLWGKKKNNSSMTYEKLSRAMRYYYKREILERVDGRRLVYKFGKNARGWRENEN
Put shortly: as §1

Assay [7] addresses SPI1 (Homo sapiens, UniProt P17947 1-270). A digest of the protocol: as §1
Assay [8] deals with SPIB (Homo sapiens, UniProt Q01892 1-262). A digest of the protocol: as §1
Chain of SPIB (Q01892 whole entry): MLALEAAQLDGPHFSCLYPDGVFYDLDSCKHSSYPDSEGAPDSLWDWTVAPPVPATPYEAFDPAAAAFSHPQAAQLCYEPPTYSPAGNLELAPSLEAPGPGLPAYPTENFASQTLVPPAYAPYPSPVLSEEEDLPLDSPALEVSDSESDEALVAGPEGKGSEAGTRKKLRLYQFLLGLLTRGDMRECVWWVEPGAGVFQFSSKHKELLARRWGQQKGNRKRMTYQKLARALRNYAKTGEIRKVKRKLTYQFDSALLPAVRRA
Assay [9] deals with T6, FEV (Homo sapiens, UniProt Q99581 1-238).
T6 sequence: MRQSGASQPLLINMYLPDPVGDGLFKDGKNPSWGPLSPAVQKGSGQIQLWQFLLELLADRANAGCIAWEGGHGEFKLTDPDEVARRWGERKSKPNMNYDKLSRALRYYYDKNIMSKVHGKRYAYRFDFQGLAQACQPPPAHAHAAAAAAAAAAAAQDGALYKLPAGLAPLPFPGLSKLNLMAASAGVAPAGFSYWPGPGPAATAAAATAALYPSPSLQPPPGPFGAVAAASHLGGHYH
A digest of the protocol:
as §1

Assay [10] addresses ETV5 (Homo sapiens, UniProt P41161 1-510). A digest of the protocol:
as §1

For assay [11], the target named is ELF4 (Homo sapiens, UniProt Q99607 1-663). A digest of the protocol:
as §1

The target in assay [12] is ETV1 (Homo sapiens, UniProt P50549 1-477). Put shortly: as §1
Chain of ETV1 (P50549 whole entry): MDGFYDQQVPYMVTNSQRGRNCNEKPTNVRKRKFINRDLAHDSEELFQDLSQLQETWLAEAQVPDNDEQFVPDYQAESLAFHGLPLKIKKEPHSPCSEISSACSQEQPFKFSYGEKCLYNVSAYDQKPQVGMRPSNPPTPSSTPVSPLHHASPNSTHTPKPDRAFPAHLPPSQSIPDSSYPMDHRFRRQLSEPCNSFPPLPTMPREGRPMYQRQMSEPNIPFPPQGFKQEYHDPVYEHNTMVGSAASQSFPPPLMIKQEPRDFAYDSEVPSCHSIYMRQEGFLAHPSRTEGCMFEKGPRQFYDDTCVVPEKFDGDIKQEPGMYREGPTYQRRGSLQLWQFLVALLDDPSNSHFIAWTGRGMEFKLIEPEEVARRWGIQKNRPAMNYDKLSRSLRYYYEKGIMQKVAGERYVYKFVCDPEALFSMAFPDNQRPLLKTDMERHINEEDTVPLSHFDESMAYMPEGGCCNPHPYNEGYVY
The target of assay [13] is T7, ERF (Homo sapiens, UniProt P50548 1-548).
T7 sequence: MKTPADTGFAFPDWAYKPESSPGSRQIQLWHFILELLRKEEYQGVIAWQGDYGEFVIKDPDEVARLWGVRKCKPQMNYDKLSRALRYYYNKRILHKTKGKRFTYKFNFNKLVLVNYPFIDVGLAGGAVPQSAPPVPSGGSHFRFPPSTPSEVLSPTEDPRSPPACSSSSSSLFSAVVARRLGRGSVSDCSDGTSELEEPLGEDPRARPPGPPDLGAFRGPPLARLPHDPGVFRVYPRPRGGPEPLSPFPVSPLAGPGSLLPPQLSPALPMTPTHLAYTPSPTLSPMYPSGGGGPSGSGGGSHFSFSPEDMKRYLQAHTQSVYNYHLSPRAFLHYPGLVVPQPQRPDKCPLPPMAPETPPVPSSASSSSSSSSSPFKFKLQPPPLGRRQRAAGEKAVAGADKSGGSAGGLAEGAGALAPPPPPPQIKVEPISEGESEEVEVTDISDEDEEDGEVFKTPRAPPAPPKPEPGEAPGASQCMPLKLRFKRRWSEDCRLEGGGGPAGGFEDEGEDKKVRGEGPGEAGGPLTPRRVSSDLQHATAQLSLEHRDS
Put shortly: as §1

The target of assay [14] is T8, ETV3L (Homo sapiens, UniProt Q6ZN32 1-361).
T8 sequence: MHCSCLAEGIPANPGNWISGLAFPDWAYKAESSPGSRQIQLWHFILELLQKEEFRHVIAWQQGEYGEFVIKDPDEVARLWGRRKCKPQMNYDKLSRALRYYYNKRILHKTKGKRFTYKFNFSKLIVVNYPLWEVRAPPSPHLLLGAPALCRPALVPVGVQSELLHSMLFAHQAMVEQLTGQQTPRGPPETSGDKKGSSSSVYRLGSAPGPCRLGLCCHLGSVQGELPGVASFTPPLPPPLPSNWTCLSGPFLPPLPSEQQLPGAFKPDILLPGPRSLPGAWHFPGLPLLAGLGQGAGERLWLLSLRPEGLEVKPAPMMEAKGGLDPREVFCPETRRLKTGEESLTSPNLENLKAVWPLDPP
Put shortly: as §1

The target in assay [15] is T9, ETS2 (Homo sapiens, UniProt P15036 1-469).
T9 sequence: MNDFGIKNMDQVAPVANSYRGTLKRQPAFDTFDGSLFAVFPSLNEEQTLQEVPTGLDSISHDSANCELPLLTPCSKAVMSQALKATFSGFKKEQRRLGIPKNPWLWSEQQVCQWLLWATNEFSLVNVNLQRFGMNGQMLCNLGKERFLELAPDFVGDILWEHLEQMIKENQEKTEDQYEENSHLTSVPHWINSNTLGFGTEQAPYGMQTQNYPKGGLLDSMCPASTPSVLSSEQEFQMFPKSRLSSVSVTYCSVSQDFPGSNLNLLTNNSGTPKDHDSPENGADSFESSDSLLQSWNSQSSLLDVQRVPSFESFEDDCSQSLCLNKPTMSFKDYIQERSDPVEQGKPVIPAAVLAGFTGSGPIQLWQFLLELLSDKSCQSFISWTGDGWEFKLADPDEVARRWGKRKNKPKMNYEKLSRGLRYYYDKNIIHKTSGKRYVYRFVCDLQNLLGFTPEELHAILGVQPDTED
A digest of the protocol:
as §1

Assay [16] addresses T10, SPDEF (Homo sapiens, UniProt O95238 1-335).
T10 sequence: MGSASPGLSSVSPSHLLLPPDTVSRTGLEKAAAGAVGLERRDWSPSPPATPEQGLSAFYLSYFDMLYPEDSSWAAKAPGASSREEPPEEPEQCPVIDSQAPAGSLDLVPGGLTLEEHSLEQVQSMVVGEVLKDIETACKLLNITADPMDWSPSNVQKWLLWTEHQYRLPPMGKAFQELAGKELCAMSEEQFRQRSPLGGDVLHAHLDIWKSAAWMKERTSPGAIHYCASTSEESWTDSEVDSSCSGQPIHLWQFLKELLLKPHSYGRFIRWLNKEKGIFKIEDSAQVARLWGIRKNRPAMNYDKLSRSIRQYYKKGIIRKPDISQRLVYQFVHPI
A digest of the protocol: as §1

In assay [17] the target is T11, ELF5 (Homo sapiens, UniProt Q9UKW6-2 1-255).
T11 sequence: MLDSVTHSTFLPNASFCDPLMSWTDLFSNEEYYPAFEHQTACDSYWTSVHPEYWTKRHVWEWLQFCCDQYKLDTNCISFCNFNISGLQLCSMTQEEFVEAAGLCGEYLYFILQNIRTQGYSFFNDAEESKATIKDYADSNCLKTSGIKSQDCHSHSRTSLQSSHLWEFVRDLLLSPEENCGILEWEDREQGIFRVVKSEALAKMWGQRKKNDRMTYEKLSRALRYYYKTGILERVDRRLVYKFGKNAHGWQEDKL
Put shortly:
as §1

For assay [18], the target named is T12, ETV3 (Homo sapiens, UniProt P41162-2 1-143).
T12 sequence: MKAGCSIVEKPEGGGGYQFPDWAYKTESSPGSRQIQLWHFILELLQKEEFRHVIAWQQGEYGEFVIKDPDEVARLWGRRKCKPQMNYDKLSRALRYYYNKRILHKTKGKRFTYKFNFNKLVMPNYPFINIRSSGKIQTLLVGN
A digest of the protocol:
as §1

For assay [19], the target named is ETV6 (Homo sapiens, UniProt P41212 1-452). Put shortly:
as §1

Chain of ELF4 (Q99607 whole entry): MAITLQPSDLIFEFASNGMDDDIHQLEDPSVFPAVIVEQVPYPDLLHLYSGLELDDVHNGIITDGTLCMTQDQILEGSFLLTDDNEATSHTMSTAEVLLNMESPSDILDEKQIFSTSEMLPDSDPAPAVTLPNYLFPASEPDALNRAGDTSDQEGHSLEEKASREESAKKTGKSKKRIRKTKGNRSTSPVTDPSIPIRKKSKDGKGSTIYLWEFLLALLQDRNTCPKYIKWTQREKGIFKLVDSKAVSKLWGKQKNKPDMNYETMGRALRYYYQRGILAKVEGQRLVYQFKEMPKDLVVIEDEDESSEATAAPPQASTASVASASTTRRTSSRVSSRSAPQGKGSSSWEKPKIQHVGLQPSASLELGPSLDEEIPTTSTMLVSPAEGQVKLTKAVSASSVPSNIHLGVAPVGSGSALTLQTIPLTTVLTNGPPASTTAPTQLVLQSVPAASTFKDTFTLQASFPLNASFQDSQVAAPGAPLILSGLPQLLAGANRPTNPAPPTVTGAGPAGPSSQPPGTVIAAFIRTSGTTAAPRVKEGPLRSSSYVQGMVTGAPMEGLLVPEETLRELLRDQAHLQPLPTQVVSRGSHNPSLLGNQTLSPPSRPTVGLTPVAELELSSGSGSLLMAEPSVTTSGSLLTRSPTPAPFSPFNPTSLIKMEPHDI
Chain of ETV6 (P41212 whole entry): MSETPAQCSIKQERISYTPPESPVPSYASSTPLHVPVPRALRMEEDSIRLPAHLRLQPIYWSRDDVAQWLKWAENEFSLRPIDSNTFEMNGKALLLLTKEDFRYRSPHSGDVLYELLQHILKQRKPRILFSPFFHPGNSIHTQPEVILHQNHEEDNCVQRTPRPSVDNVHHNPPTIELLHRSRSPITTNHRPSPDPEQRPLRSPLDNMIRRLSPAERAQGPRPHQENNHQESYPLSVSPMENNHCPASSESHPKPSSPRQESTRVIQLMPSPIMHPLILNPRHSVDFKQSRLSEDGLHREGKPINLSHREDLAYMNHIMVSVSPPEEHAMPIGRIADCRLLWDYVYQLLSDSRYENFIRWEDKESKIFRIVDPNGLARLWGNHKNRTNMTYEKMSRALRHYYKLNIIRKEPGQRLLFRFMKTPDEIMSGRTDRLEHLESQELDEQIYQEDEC
Chain of ETV5 (P41161 whole entry): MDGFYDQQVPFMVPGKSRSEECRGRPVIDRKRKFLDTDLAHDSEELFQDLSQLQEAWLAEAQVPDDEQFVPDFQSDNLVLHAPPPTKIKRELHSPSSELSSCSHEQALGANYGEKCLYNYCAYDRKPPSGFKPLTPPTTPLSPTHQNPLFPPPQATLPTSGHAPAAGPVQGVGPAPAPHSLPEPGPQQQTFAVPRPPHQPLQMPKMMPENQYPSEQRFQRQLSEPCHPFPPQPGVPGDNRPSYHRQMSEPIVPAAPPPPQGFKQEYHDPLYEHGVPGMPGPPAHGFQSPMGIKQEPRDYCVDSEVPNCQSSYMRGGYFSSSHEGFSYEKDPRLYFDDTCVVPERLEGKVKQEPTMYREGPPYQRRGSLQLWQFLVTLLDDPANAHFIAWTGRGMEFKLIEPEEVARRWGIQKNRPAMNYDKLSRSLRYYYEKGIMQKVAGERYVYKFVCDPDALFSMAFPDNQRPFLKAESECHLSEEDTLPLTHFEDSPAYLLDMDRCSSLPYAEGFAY

Consider ATTGGC, for which the binding signal in [1] was 1.23 fold enrichment (6-mer frequency, TF over GST control); in assay [2] it was 1.11 fold enrichment (6-mer frequency, TF over GST control); in assay [3], 1.09 fold enrichment (6-mer frequency, TF over GST control); in assay [4] it was 1.05 fold enrichment (6-mer frequency, TF over GST control); in assay [5] it was 1.13 fold enrichment (6-mer frequency, TF over GST control); in [6], 1.15 fold enrichment (6-mer frequency, TF over GST control). Besides, the binding signal is 1.01 fold enrichment (6-mer frequency, TF over GST control) in [7]; 1.13 fold enrichment (6-mer frequency, TF over GST control) in assay [8]; 1.13 fold enrichment (6-mer frequency, TF over GST control) in [9]; 1.07 fold enrichment (6-mer frequency, TF over GST control) in assay [10]; 1.14 fold enrichment (6-mer frequency, TF over GST control) in assay [11]; 1.11 fold enrichment (6-mer frequency, TF over GST control) in assay [12]. For the same sequence, the binding signal in [13] is 1.15 fold enrichment (6-mer frequency, TF over GST control); in assay [14], 1.18 fold enrichment (6-mer frequency, TF over GST control); in [15] it was 1.18 fold enrichment (6-mer frequency, TF over GST control); in [16], 1.12 fold enrichment (6-mer frequency, TF over GST control); in assay [17], 1.08 fold enrichment (6-mer frequency, TF over GST control); in assay [18], 1.09 fold enrichment (6-mer frequency, TF over GST control). The binding signal in assay [19] is 1.13 fold enrichment (6-mer frequency, TF over GST control).
